Compound activity from PubChem BioAssay.
The list is not random: actives were taken first. Their share in the collection is about 28%.
CYP2C19 act: activators of human cytochrome P450 2C19. P33261. recombinant CYP2C19, luciferin-H EGE luminescence; hits give high values; 0 = fully inhibited enzyme, 1 = untreated enzyme. activation factor at 5 µM. 96,000 tested, under 10 active;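 active = activation factor of at least 2 at 5 µM in the primary screen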;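 also: 0 = wells with 2.5 mM tranylcypromine and 1 = vehicle-only wells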
Target sequence (P33261 whole entry, looked up): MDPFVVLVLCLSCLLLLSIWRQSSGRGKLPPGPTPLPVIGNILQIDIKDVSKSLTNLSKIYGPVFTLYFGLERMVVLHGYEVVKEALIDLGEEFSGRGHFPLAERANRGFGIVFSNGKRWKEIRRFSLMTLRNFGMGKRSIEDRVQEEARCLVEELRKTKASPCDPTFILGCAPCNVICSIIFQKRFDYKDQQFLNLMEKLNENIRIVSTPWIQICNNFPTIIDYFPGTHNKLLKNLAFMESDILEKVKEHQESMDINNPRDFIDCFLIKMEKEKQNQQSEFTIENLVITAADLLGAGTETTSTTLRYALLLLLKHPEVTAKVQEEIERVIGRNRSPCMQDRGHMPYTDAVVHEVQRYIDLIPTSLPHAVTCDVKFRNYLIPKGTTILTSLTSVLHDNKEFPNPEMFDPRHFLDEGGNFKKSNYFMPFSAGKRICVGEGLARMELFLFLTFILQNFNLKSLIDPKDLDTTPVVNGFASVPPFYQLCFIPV
CYP2C19 inh: inhibitors of human CYP2C19. P33261. CYP2C19 Supersomes, luciferin-H EGE luminescence, 30 min. inhibition, % at 5 µM. 96,000 compounds, 21% hits. AID 778;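 active = CYP2C19 inhibition above a set limit at 5 µM in the primary screen, cut at about 50% in these data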;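 also: plate controls were negative control wells for no effect and 2.5 mM tranylcypromine positive control for full effect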
Mac1 fbg inh: inhibitors of human CD11b/CD18 binding to fibrinogen | K562 CD11b/CD18 adhesion to fibrinogen, ATPlite luminescence; Mn2+ added to activate the integrin | P05107+P11215 | inhibition, % at 10 µM | 93,000 compounds, 0.54% hits;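 active = primary inhibition of 50% or more at 10 µM, then 40% or more on retest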
CYP2C9 activ: CYP2C9 (human) activation | activation factor at 5 µM | P11712 | AID 1024 | recombinant CYP2C9, luciferin-H conversion, luminescence; hits give high values; factor 1 = untreated enzyme, 0 = blocked | 96,000 compounds, 1.4% hits;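 active = activation factor of 2 or more for CYP2C9 at a 5 µM dose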;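 also: 0 = sulfaphenazole-blocked wells and 1 = vehicle-only wells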
CYP2C9 inh: inhibitors of human CYP2C9; P11712; CYP2C9 Supersomes, luciferin-H conversion, luminescence; inhibition, % at 5 µM; 96,000 compounds, 20% hits; AID 777;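 active = blocking of liver enzyme CYP2C9 beyond about 50% at 5 µM, limit read from the data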
Mac1 fbg enh: enhancers of human CD11b/CD18 binding to fibrinogen; activation, % at 10 µM; AID 1499; 93,000 compounds, 0.07% hits; P05107+P11215; K562 CD11b/CD18 adhesion to fibrinogen, ATPlite luminescence;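 active = 10 µM primary screen giving 50% or more activity, confirmed by 40% or more on retest at that dose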
The depositor's hits bear a star; / = no result given.

SMILES	CYP2C19 act	CYP2C19 inh	Mac1 fbg inh	CYP2C9 activ	CYP2C9 inh	Mac1 fbg enh
CC(C)(C)C1=Nn2c(nnc2-c2ccccn2)SC1	0.9	9	7	1.1	-10	5
CCCCCOC(=O)Cn1c(=O)oc2ccccc21	0.1	89*	-6	1.2	-21	-4
O=C(c1cc(S(=O)(=O)N2CCOCC2)c(Cl)cc1Cl)N1CCCCC1	0.8	20	-19	1	0	1
Cc1cc(C)nc(NC2=NC3CCCCC3N2)n1 (centres undefined)	1	-1	9	1	1	-2
Cc1cc(Br)ccc1OCc1nc(-c2cccnc2)no1	0.6	40	-28	1.1	-10	-1
COc1ccccc1NC(C)=O	0.9	8	1	0.9	7	-1
Cc1ccc(N(C(C)C(=O)Nc2ccc(S(=O)(=O)N3CCOCC3)cc2)S(C)(=O)=O)cc1C (centres undefined)	0.6	36	-11	0.1	89*	-5
O=C(NCC1COc2ccccc2O1)c1ccc(NC(=O)c2ccco2)cc1 (centres undefined)	0.9	10	12	0.8	20	-2
C=CCNC(=O)c1onc(CCl)c1C(=O)OC	1	2	-10	1	0	-2
CC(=NCCc1ccccc1)C1=C(O)CSC1=O	0.3	67*	-12	0.6	39	1
O=C(O)CCC(=O)N1CCN(c2ccccn2)CC1	1	1	-8	1	-1	4
Cc1ccc2nc(-c3ccc(N4C(=O)CC(N5CCCC(C)C5)C4=O)cc3)sc2c1 (centres undefined)	1.2	-22	26	1.2	-23	-2
COc1ccc(/C=C2/SC(c3ccc(C)cc3)=NC2=O)cc1OC	0.6	41	6	0.4	61*	-1
CC1(C)NC(=O)N(CC(O)Cn2nnc3ccccc32)C1=O (centres undefined)	0.3	69*	-23	0.7	33	-3
Cc1ccccc1NC(=S)NC(NC(=O)C(C)(C)C)C(Cl)(Cl)Cl (centres undefined)	0.8	23	10	0	97*	-7
O=C1CC(c2ccccc2)n2nc(NC(=O)c3ccccc3)nc2N1 (centres undefined)	1.2	-17	16	1.1	-13	-6
O=S(=O)(NCCn1ccc2ccccc21)c1ccccc1	0	100*	-25	0.3	70*	0
CCOc1cc(S(=O)(=O)NC2CC2)c(OCC)cc1-n1cnnn1	0.2	80*	-1	0	95*	-3
CC(=O)NCCn1c(SCc2ccccc2F)nc2ccccc2c1=O	0	98*	11	0	97*	-3
COCCNC(=O)c1cccc(Nc2nc(-c3ccccc3)c3cc(Cl)ccc3n2)c1	/	/	2	/	/	8
O=C(Nc1ccc(N2CCOCC2)nc1)c1ccc(F)cc1	1.1	-13	6	1.3	-30	-7
Cc1csc(-c2cnn(-c3ccccc3)c2NC(=O)c2ccc(C(F)(F)F)cc2)n1	0.8	19	-20	0.9	14	2
O=C(Nc1ccncc1)c1ccccc1F	0.4	64*	-9	0.6	45	0
COc1ccccc1Cn1c(=O)c2ccccc2n2c(SCC(=O)N3CCCCC3)nnc12	/	/	5	/	/	-4
COc1ccc(C=O)cc1COc1c(F)c(F)cc(F)c1F	0.4	60*	-4	0.6	44	-6
SMILES	CYP2C19 act	CYP2C19 inh	Mac1 fbg inh	CYP2C9 activ	CYP2C9 inh	Mac1 fbg enh
Cc1nc2c(C(=O)NCc3ccccc3Cl)c[nH]n2c(=O)c1Cl	0.7	30	-11	0.1	92*	7
CCOC(=O)c1cnc(-c2ccccc2)nc1Oc1cccc(Cl)c1	1	3	/	0.5	51*	/
CCOC(=O)c1[nH]c2ccc(Br)cc2c1NC(=O)CCN1CCC(C)CC1	0.4	58*	-12	0.8	24	4
CCOC(=O)N1CCN(CC(=O)Nc2c(C(=O)OC)[nH]c3ccc(Cl)cc23)CC1	0.7	26	55	0.7	27	-4
CN(C)C(=O)c1c2c(nc3ccccc13)-c1ccccc1CC2	0.9	11	-12	0.8	23	-5
Cc1noc(C)c1CSc1nnc2scc(-c3ccccc3)n12	0.9	10	-23	0.9	9	-3
CN(C(=O)c1ccco1)c1nc2c(s1)CCCC2	0.6	45	10	0.4	62*	-1
CC(=O)c1cc(CC=C(C)C)c(O)c(CC=C(C)C)c1O	0.2	84*	5	0.3	71*	14
O=C(NCCCN1CCCC1=O)c1ccccc1NS(=O)(=O)c1ccc(F)cc1	0.6	43	3	0.7	29	-1
COc1ccccc1C(O)(C(=O)NN(C(=O)c1ccccc1)c1ccccc1C)c1cccs1 (centres undefined)	1.2	-20	-8	1.1	-12	-4
CCOc1cc(C(=O)Nc2ccc3c(c2)OCO3)ccc1OC(F)F	0.7	31	-13	1.9	-88	-3
CCCCCn1ccc(=N)cc1	1	-3	31	1.1	-5	-3
Cc1ccccc1OCC(=O)N(Cc1nc(-c2ccccc2)no1)C(C)C	0.4	57*	-14	0.6	40	9
CCN(CC)S(=O)(=O)c1cccc2cc(C(=O)O)c(O)cc12	1	4	1	0.3	71*	0
c1ccc(Cn2nnnc2C(c2cccnc2)N2CCN(c3ccccc3)CC2)cc1 (centres undefined)	0.9	14	2	0.8	19	-1
CCN(CCO)c1nc(SC)nc2c1sc1nc(-c3ccco3)c3c(c12)CCC3	0.8	22	1	0.8	25	117*
C=CCn1c(=N)c(C(=O)NCCCOC)cc2c(=O)n3cc(C)ccc3nc21	1	-2	0	0.9	11	-2
CN(C(=O)COC(=O)c1ccc2c(c1)OCO2)C1CCS(=O)(=O)C1 (centres undefined)	1.1	-10	3	1.2	-21	-1
Cc1cccc(S(=O)(=O)N(CC(=O)Nc2ccccc2C)Cc2ccco2)c1	0.6	43	5	0.5	53*	1
Nc1cccc(C(=O)Nc2ccc(N)cc2Cl)c1	1.1	-8	0	1.6	-57	0
Cc1c(C)n(C)c2ccc(C(=O)Nc3cccc4ccccc34)cc12	0.8	16	/	3.7*	-267	/
O=S(=O)(c1ccc2c(c1)oc1ccccc12)N1CCOCC1	0.9	10	-6	1.4	-42	-3
CCC(C)(C)NC(=O)c1cc([N+](=O)[O-])ccc1N1CCOCC1	/	/	-6	/	/	0
COc1ccc(OCC(=O)N2CCN(S(=O)(=O)c3ccc(Cl)cc3)CC2)cc1	1	-4	-1	0.9	9	3
O=C1c2ccccc2C(Nc2ccc(F)cc2F)N1CCN1CCOCC1 (centres undefined)	0.9	14	-7	1.2	-17	7
CCc1ccc2oc(=O)cc(CN(C)Cc3ccccc3)c2c1	1	5	27	0.8	16	-5
CCCn1c(=O)c(C(=O)NCc2ccncc2)c(O)c2ccccc21	0.3	68*	1	0.2	80*	0
COCCn1nnnc1CN1CCC(O)(c2cccc(C(F)(F)F)c2)CC1	0.7	32	-8	0.9	5	-1
COc1cc(NC(=O)C(C)Oc2ccccc2)cc(OC)c1 (centres undefined)	0.1	86*	-20	0.2	79*	-2
